Assay outcomes deposited in PubChem BioAssay by National Center for Advancing Translational Sciences (NCATS).
Only some compounds are listed: those with a hit (about 19% of all), similar ones and a draw of the others.
TDP1 cell noCPT – qHTS for Inhibitors of human tyrosyl-DNA phosphodiesterase 1 (TDP1): qHTS in cells in absence of CPT; hit rate 15% among 420,000; DT40 Tdp1-/- hTDP1 cells, no CPT, ATP luminescence, 48 h; Potency, µM (top dose mostly 46.2 µM), most hits filed as inhibitors; further: nearly all actives have a fitted effect of over 55% in size
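Camptothecin absent (DMSO only). Human TDP1-complemented DT40 knockout cells, 400 cells/well, 37 °C for minimum 48 hr; ATP measured via CellTiter-Glo, 30 min dark incubation, luminescence.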
MCF10A rereplic – induces DNA re-replication in MCF 10a normal breast cells; MCF 10A DNA re-replication, Hoechst nuclear intensity, 48 h; hit rate 2.9% among 350,000; Potency, µM (top dose mostly 46.1 µM), hits mostly activators; further: nearly all actives have a fitted effect of over 50% in size
IL1B secr inh – inhibitors of inflammasome signaling (IL-1 beta secretion); THP-1 LPS/ATP IL-1B secretion, AlphaLISA, 16 h; hits give low values; activity change, % at 57.5 µM; hit rate 4.7% among 360,000; in the data active means activity change below about -50%; inconclusive means mostly about -30% to -49%
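THP-1 cells pretreated 1 hr with compounds (up to 57.5 uM final), then stimulated with LPS (250 ng/mL final) plus ATP (1.25 mM final); secreted IL-1B measured by AlphaLISA after 16 hr, decreased signal indicating inhibition.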
SW480 rerep – DNA re-replication induction in SW480 cells. hit rate 1.8% among 340,000. SW480 DNA re-replication, Hoechst DNA content imaging, 48 h. Potency, µM (highest dose often 46.1 µM), most hits filed as activators; further: nearly all actives have a fitted effect of over 55% in size
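250 cells/well; 23 nL cpd via pin tool; 48 hr, 37 C, 5% CO2; Hoechst 40 min; imager read of total nuclear intensity, ex 405/em 500-530 nm.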
BCR signal inh – chronic active BCR signaling inhibition. ABC-DLBCL IkBa-CBG/CBR reporter, luminescence ratio, 4 h. Potency, µM (highest dose often 46.1 µM), usual class: inhibitors. hit rate 0.05% among 340,000. AID 493014; active means well fitted inhibition curve with a large enough effect in the signal ratio, with a control signal flat, not every such curve was filed as active; inconclusive means small, poorly fitted or top-dose-only effect, or effect the other way, or a change in a side signal; the % refers to the signal ratio
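TMD8 human ABC-DLBCL cells with doxycycline-inducible IκBα–green luciferase fusion and unfused red luciferase, in 0.5% FBS medium; compounds up to 46 uM, 4 h at 37C. Green/red luminescence ratio, filter-overlap corrected, fitted to concentration-response curves.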
TDP1 cell CPT – DT40-hTDP1 cell growth loss with CPT; Potency, µM (highest dose often 46.2 µM), actives largely listed as inhibitors; chicken DT40 Tdp1-/-;hTDP1 cells + 20 nM CPT, ATP luminescence, 48 h; hit rate 12% among 420,000; further: nearly all actives have a fitted effect of over 55% in size
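Cell growth measured by CellTiter-Glo luminescence after a minimum 48 h, 37 C compound exposure with 20 nM CPT in Tdp1-knockout DT40 cells stably expressing hTDP1, seeded 400/well; qHTS titration format.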
Numbers stand for hits; 0 = inactive; ? = inconclusive; - = no result given; [ ] = dose if it differs, or a comment. Unless noted, the call rests on the fitted dose curve; in most records, active means well fitted curve in the direction sought with a large enough effect; inconclusive means small, poorly fitted or top-dose-only effect, or another doubt; inactive means no such curve, though single readings can be large; an effect the other way counts as inactive or inconclusive.

SMILES	TDP1 cell noCPT	MCF10A rereplic	IL1B secr inh	SW480 rerep	BCR signal inh	TDP1 cell CPT
Cc1sc2nc(CN3CCCC3)nc(N3CCN(S(=O)(=O)c4cccc(F)c4)CC3)c2c1C	?	?	0	0	0	?
Cc1ccc(CN2CCN(CCCn3cnc4c(OCc5ccccc5)ncnc43)CC2)cc1	?	0	-53.7	?	-	23.1µM
O=C(CNc1cccc(S(=O)(=O)N2CCOCC2)c1)Nc1cccc(Br)c1	?	0	0	0	0	?
COc1cccc(N(C(=O)CCl)C(C(=O)NCCc2ccccc2)c2cccs2)c1 (configuration not stated)	4.61µM	16.4µM	?	?	?	4.11µM
CC1(C)CC(=O)C=C(Nc2ccc(Br)cc2F)C1	0	0	-81	0	0	0
O=C(C[n+]1ccccc1Br)c1ccc(I)cc1	?	-	-	-	-	0
COCc1ccc(CN2Cc3cc(Cl)ccc3OC(C)C2)o1 (configuration not stated)	0	-	-	-	-	0[9.04 µM]
O=C(CNc1ccc(C(F)(F)F)cc1)Nc1cccc(S(=O)(=O)N2CCCC2)c1	?	0	0	0	?	0
CC(C)(C)OC(=O)N1CCC[C@@H]1CO	0	0	0	0	0	0
CCc1cc2ccc(OC)cc2nc1SCC(=O)Nc1cc(C)on1	0	13µM	0	0	0	0
OC[C@@H](O)[C@@H](O)[C@H](O)[C@H](O)CO	0	0	0	0	0	0
CC1(Cc2cc(Cl)ccc2C(F)(F)F)C(=O)Nc2cc(C(F)(F)F)ccc21 (configuration not stated)	14.6µM	-	0	-	-	23.1µM
C1=C(CCNc2ncnc3nc[nH]c23)CCCC1	14.6µM	0	0	0	0	13µM
Cc1ccc(NC(=O)C(C)OC(=O)c2ccc(NC(=O)CC#N)cc2)cc1S(=O)(=O)N1CCOCC1 (configuration not stated)	0	0	0	0	0	0
Cc1ccc(NC(=O)CSc2nc(=O)n(CCN3CCOCC3)c3c2CCC3)cc1Cl	?	-	-	-	0	?
COc1cccc(N2CCN(C(=O)c3ccc4c(Cl)c5c(nc4c3)CCCC5)CC2)c1	21µM	-	-	-	-	21µM
COC(=O)[C@]12CCCCC=C1N(Cc1ccco1)C(=O)[C@H](CC(=O)NCCCN1CCCC1=O)C2	0	-	0	-	-	0
COc1ccc(C(=O)/C(Br)=C/C(=O)O)cc1	-	21µM	-	?	-	-
COC(=O)c1c(C)[nH]c(C(=O)OCC(=O)c2c(N)n(CC(C)C)c(=O)n(C)c2=O)c1C	15µM	?	?	0	0	?
CCOC(=O)c1c(NC(=O)Nc2ccc(Cl)cc2)sc(C)c1C	13µM	?	0	0	0	?
COc1ccc(-c2csc(N(CC3CCCO3)C(=O)c3cccs3)n2)cc1 (configuration not stated)	?	?	0	0	0	11.6µM
COCCCn1c(SCC(=O)NCc2ccccc2)nc2c(sc3ccccc32)c1=O	0	-	-	-	0	0
COc1ccccc1N1CCN(C2CCCN(C(=O)Cn3cccn3)C2)CC1 (configuration not stated)	0	0	0	0	0	0
Cc1ccc(NC(=O)CNC(=O)CN2C(=O)c3ccccc3C2=O)cc1	0	-	0	-	-	0
COc1cccc(CNC(=O)c2ccc(C(=O)NCc3cccc(OC)c3)cc2)c1	0	0	0	0	0	0
C[C@H](CO)N1C[C@H](C)[C@@H](CN(C)C(=O)C2CCCCC2)OCc2cn(nn2)CCCC1=O	0	-	0	-	-	?
Cc1ccc(F)c(Oc2cc(NN3CCCCC3)c([N+](=O)[O-])cc2[N+](=O)[O-])c1	?	0	0	0	0	?
